# Measured values taken from the supplement of paper PMC8728848.
# This excerpt belongs to a sample that is enriched for the strongest signals.
# B1: PX9961C-bth-497-22-497 (Bacteroides thetaiotaomicron) (protein)
# chain: DWLDLNTTSSVETGQAIVTLDDAQIALNGIYRLASGHSYYGDNYWYYGDCRAADVQARITKGDGKRVSPYYEYNVLASDNLNIVLPWNTVYKVIRQTNNLIQKIESGSIQSSDTKELNRIKSEALVMRGLSLFNLTRLFGMPYTNDKGASLGVPIETSPSDPTHKPSRSTVAQCYEQVVSDMSNALSGLRQETSNGYINYWAAQALLSRVYLNMGEYQKAYDAATDVIKNNGGRYQLYSYEEYPNVWGQDFQSESLFELYITLSEPSGGTGGEGAPMVYANEATVDWNNLILSEDFLNLLNEDPKDVRHCLTKESVIENNTGLPAAAMHEKVYLAKFPGKTGDDPKTNNICIIRLSEVYLNAAEAGLKKGTDIEEAQGYLNDIISRRTTDTSQQVSTETFTLDRILKERRKELVGEGEVFYDYLRNGLAIERKGSWHLETLKASNAQKIEATDLRIALPIPQSEIDANPNIQQNPR
# What was measured:
# Assay in all cases: glycan array binding signal (z-score within array); higher = stronger binding
# Details in all cases: glycan notation: IUPAC condensed, linker removed
# [1] = target: GalNAc(b1-4)GlcNAc(b1-2)Man(a1-3)[GalNAc(b1-4)GlcNAc(b1-2)Man(a1-6)]Man(b1-4)GlcNAc(b1-4)GlcNAc
# Procedure, shortened: (§1)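 Columns mapping to the same glycan were averaged after glycan names were converted to IUPAC-condensed notation. The data come from 3228 arrays in the Consortium for Functional Glycomics database, limited to those with an available protein sequence. Binding is reported as a within-array Z-score averaged across arrays of one protein sequence and across linkers.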
# [2] = target: GlcA(b1-3)GlcNAc
# Procedure, shortened: as §1
# [3] = target: GlcNAc(a1-4)Gal(b1-4)GalNAc
# Procedure, shortened: as §1
# [4] = target: GlcNAc(a1-4)Gal(b1-4)GlcNAc(b1-3)Gal(b1-4)GlcNAc(b1-3)Gal(b1-4)GlcNAc
# Procedure, shortened: as §1
# [5] = target: GlcNAc(b1-3)Gal(b1-4)GlcNAc(b1-3)Gal(b1-4)GlcNAc(b1-2)Man(a1-3)[GlcNAc(b1-3)Gal(b1-4)GlcNAc(b1-3)Gal(b1-4)GlcNAc(b1-2)Man(a1-6)]Man(b1-4)GlcNAc(b1-4)GlcNAc
# Procedure, shortened: as §1
# [6] = target: GlcNAc(b1-3)Gal(b1-4)GlcNAc(b1-3)Gal(b1-4)GlcNAc(b1-3)Gal(b1-4)GlcNAc(b1-2)Man(a1-3)[GlcNAc(b1-3)Gal(b1-4)GlcNAc(b1-3)Gal(b1-4)GlcNAc(b1-3)Gal(b1-4)GlcNAc(b1-2)Man(a1-6)]Man(b1-4)GlcNAc(b1-4)GlcNAc
# Procedure, shortened: as §1
# [7] = target: GlcNAc(b1-3)Gal(b1-4)GlcNAc(b1-3)Gal(b1-4)GlcNAc(b1-3)Gal(b1-4)GlcNAc(b1-3)Gal(b1-4)GlcNAc(b1-2)Man(a1-3)[GlcNAc(b1-3)Gal(b1-4)GlcNAc(b1-3)Gal(b1-4)GlcNAc(b1-3)Gal(b1-4)GlcNAc(b1-3)Gal(b1-4)GlcNAc(b1-2)Man(a1-6)]Man(b1-4)GlcNAc(b1-4)[Fuc(a1-6)]GlcNAc
# Procedure, shortened: as §1
# [8] = target: GlcNAc(b1-3)Gal(b1-4)GlcNAc(b1-3)Gal(b1-4)GlcNAc(b1-3)Gal(b1-4)GlcNAc(b1-3)Gal(b1-4)GlcNAc(b1-2)[GlcNAc(b1-3)Gal(b1-4)GlcNAc(b1-3)Gal(b1-4)GlcNAc(b1-3)Gal(b1-4)GlcNAc(b1-3)Gal(b1-4)GlcNAc(b1-6)]Man(a1-6)[GlcNAc(b1-3)Gal(b1-4)GlcNAc(b1-3)Gal(b1-4)GlcNAc(b1-3)Gal(b1-4)GlcNAc(b1-3)Gal(b1-4)GlcNAc(b1-2)Man(a1-3)]Man(b1-4)GlcNAc(b1-4)[Fuc(a1-6)]GlcNAc
# Procedure, shortened: as §1
# [9] = target: GlcNAc(b1-3)Gal(b1-4)GlcNAc(b1-6)[Gal(b1-3)]GalNAc
# Procedure, shortened: as §1
# [10] = target: GlcNAc(b1-4)GlcNAc
# Procedure, shortened: as §1
# [11] = target: GlcNAc(b1-4)GlcNAc(b1-4)GlcNAc(b1-4)GlcNAc(b1-4)GlcNAc
# Procedure, shortened: as §1
# [12] = target: Kdn(a2-6)Gal(b1-4)GlcNAc
# Procedure, shortened: as §1
# [13] = target: Man(a1-6)Man
# Procedure, shortened: as §1
# [14] = target: Neu5Ac(a2-3)Gal(b1-3)GlcNAc(b1-3)Gal(b1-4)GlcNAc
# Procedure, shortened: as §1
# [15] = target: Neu5Ac(a2-3)Gal(b1-3)[Fuc(a1-4)]GlcNAc(b1-3)Gal(b1-3)[Fuc(a1-4)]GlcNAc
# Procedure, shortened: as §1
# [16] = target: Neu5Ac(a2-3)Gal(b1-3)[GlcNAc(b1-6)]GalNAc
# Procedure, shortened: as §1
# [17] = target: Neu5Ac(a2-3)Gal(b1-4)GlcNAc(b1-2)Man(a1-3)[GlcNAc(b1-4)][Neu5Ac(a2-3)Gal(b1-4)GlcNAc(b1-2)Man(a1-6)]Man(b1-4)GlcNAc(b1-4)GlcNAc
# Procedure, shortened: as §1
# [18] = target: Neu5Ac(a2-3)[GalNAc(b1-4)]Gal(b1-4)GlcNAc
# Procedure, shortened: as §1
# [19] = target: Neu5Ac(a2-6)Gal
# Procedure, shortened: as §1
# [20] = target: Neu5Ac(a2-6)Gal(b1-4)GlcNAc(b1-2)Man
# Procedure, shortened: as §1
# [21] = target: Neu5Ac(a2-6)Gal(b1-4)GlcNAc(b1-3)Gal(b1-4)GlcNAc(b1-3)Gal(b1-4)GlcNAc
# Procedure, shortened: as §1
# [22] = target: Neu5Ac(a2-6)Gal(b1-4)GlcNAc(b1-3)Gal(b1-4)GlcNAc(b1-3)Gal(b1-4)GlcNAc(b1-2)Man(a1-3)[Neu5Ac(a2-6)Gal(b1-4)GlcNAc(b1-3)Gal(b1-4)GlcNAc(b1-3)Gal(b1-4)GlcNAc(b1-2)Man(a1-6)]GalNAc
# Procedure, shortened: as §1
# [23] = target: Neu5Ac(a2-8)Neu5Ac(a2-3)Gal(b1-4)GlcNAc
# Procedure, shortened: as §1
# [24] = target: Neu5Ac(a2-8)Neu5Ac(a2-3)[GalNAc(b1-4)]Gal(b1-4)Glc
# Procedure, shortened: as §1
# [25] = target: Neu5Ac(a2-8)Neu5Ac(a2-8)Neu5Ac(a2-3)[Gal(b1-3)GalNAc(b1-4)]Gal(b1-4)Glc
# Procedure, shortened: as §1
# [26] = target: Neu5Ac(a2-8)Neu5Gc(a2-3)Gal(b1-4)GlcNAc
# Procedure, shortened: as §1
# [27] = target: Neu5Ac(b2-6)GalNAc
# Procedure, shortened: as §1
# [28] = target: Neu5Gc(a2-3)Gal(b1-3)GlcNAc
# Procedure, shortened: as §1
# [29] = target: Neu5Gc(a2-8)Neu5Gc(a2-3)Gal(b1-4)GlcNAc(b1-3)Gal(b1-4)GlcNAc
# Procedure, shortened: as §1
binder,measurement,setting,value
B1,glycan array binding signal (z-score),[1],1.18
same,glycan array binding signal (z-score),[2],0.671
same,glycan array binding signal (z-score),[3],-0.269
same,glycan array binding signal (z-score),[4],0.15
same,glycan array binding signal (z-score),[5],1.6
same,glycan array binding signal (z-score),[6],0.098
same,glycan array binding signal (z-score),[7],2.24
same,glycan array binding signal (z-score),[8],-0.034
same,glycan array binding signal (z-score),[9],1.56
same,glycan array binding signal (z-score),[10],-0.2
same,glycan array binding signal (z-score),[11],-0.492
same,glycan array binding signal (z-score),[12],-0.057
same,glycan array binding signal (z-score),[13],-0.481
same,glycan array binding signal (z-score),[14],0.993
same,glycan array binding signal (z-score),[15],2.16
same,glycan array binding signal (z-score),[16],-0.029
same,glycan array binding signal (z-score),[17],-0.279
same,glycan array binding signal (z-score),[18],-0.469
same,glycan array binding signal (z-score),[19],0.311
same,glycan array binding signal (z-score),[20],-0.411
same,glycan array binding signal (z-score),[21],-0.506
same,glycan array binding signal (z-score),[22],0.689
same,glycan array binding signal (z-score),[23],-0.198
same,glycan array binding signal (z-score),[24],-0.361
same,glycan array binding signal (z-score),[25],-0.241
same,glycan array binding signal (z-score),[26],13.7
same,glycan array binding signal (z-score),[27],-0.424
same,glycan array binding signal (z-score),[28],-0.496
same,glycan array binding signal (z-score),[29],0.531
